Bioassay records deposited in PubChem BioAssay by National Center for Advancing Translational Sciences (NCATS).
TGFb inhibitor: inhibitors of TGF-b signaling | HepG2 CAGA-GFP TGF-b/SMAD3 reporter, GFP fluorescence, 18 h; TGF-beta stimulated, 500 pg/mL final | Potency, µM (top dose mostly 46.1 µM), without a hit: at the highest dose activity, negative = inhibition, hits mostly inhibitors | 1.2% of 410,000 active | AID 588855; further: potency means the concentration at half of the fitted maximal effect; on the % scale 0 is the no-effect control and ±100 the full control effect; nearly all actives have a fitted effect of over 65% in size
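TGF-beta reporter screen: HEPG2 CAGA-GFP, 1% FBS, 500 pg/mL TGF-beta final, 18 h; per-cell GFP summed per well; curves fitted and categorized by class.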
TDP1 block: TDP1 (human) enzyme inhibition; recombinant TDP1, AlphaScreen DNA substrate cleavage; Potency, µM (top dose mostly 130 µM), inactives show at the highest dose activity change, negative = inhibition, hits mostly inhibitors; 0.28% of 350,000 active; further: potency means the concentration at half of the fitted maximal effect; on the % scale 0 is the no-effect control and ±100 the full control effect; nearly all actives have a fitted effect of over 40% in size
Target sequence (Q9NUW8 whole entry, looked up): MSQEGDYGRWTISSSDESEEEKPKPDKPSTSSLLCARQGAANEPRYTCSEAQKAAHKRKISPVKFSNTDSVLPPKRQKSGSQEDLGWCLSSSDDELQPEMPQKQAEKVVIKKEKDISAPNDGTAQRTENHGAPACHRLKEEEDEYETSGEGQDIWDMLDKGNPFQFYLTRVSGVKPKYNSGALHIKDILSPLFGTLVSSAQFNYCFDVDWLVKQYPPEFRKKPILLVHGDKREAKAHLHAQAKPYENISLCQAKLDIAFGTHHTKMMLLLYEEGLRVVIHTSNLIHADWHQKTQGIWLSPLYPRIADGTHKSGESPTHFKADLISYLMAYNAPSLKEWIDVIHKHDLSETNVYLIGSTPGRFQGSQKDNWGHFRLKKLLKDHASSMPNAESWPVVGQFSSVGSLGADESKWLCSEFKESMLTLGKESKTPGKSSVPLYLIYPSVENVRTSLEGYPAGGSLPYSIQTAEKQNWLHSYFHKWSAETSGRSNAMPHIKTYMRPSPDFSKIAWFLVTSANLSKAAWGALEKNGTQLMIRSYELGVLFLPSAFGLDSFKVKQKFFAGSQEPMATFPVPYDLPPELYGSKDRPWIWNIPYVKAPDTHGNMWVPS
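Signal: AlphaScreen proximity between streptavidin donor and anti-FITC acceptor beads on intact substrate. Reaction: Tdp1 1 nM, substrate 15 nM final, 5 min RT after 15 min compound preincubation.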
IL-1B inflam inh: inhibitors of inflammasome signaling (IL-1 beta secretion). THP-1 LPS/ATP IL-1B secretion, AlphaLISA, 16 h; hits give low values. 4.7% of 360,000 active. activity change, % at 57.5 µM; in the data active means activity change below about -50%; inconclusive means mostly about -30% to -49%; further: on the % scale 0 is the no-effect control and ±100 the full control effect
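Secreted IL-1B measured by AlphaLISA bead assay after 16 h compound exposure of THP-1 cells; compounds (final up to 57.5 uM) added 1 h before LPS (250 ng/mL) and ATP (1.25 mM) stimulation; lower signal means less secretion.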
DT40 TDP1 no CPT: qHTS for Inhibitors of human tyrosyl-DNA phosphodiesterase 1 (TDP1): qHTS in cells in absence of CPT; DT40 Tdp1-/- hTDP1 cells, no CPT, ATP luminescence, 48 h; Potency, µM (top dose mostly 46.2 µM), for inactives: at the top dose activity change, negative = growth inhibition, hits mostly inhibitors; 15% of 420,000 active; further: potency means the concentration at half of the fitted maximal effect; on the % scale 0 is the no-effect control and ±100 the full control effect; nearly all actives have a fitted effect of over 55% in size
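Stably hTDP1-transfected Tdp1-null chicken DT40 cells were treated with library compounds minus camptothecin and grown for at least 48 hr at 37 °C, after which cellular ATP was quantified by luminescence.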
DT40 TDP1 CPT: DT40-hTDP1 cell growth loss with CPT; chicken DT40 Tdp1-/-;hTDP1 cells + 20 nM CPT, ATP luminescence, 48 h; 12% of 420,000 active; AID 686979; Potency, µM (top dose mostly 46.2 µM), for the others: top-dose activity change, negative = growth inhibition, actives largely listed as inhibitors; further: potency means the concentration at half of the fitted maximal effect; on the % scale 0 is the no-effect control and ±100 the full control effect; nearly all actives have a fitted effect of over 55% in size
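Chicken DT40 Tdp1-/- cells stably complemented with human TDP1 were seeded at 400 cells/well in medium containing 20 nM camptothecin, exposed to pin-transferred compounds, and grown at 37 °C for at least 48 hr. Viability was read as ATP luminescence.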
HepG2 viability: HepG2 cytotoxicity, counter-screen for TGF-b inhibitors. HepG2 CAGA-GFP viability, ATP luminescence, 18 h. Potency, µM (titrated, usually from 46.1 µM), without a hit: at the highest dose activity change, negative = cytotoxicity, actives largely listed as cytotoxic. 0.76% of 410,000 active. AID 588856; further: potency means the concentration at half of the fitted maximal effect
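HepG2 CAGA-GFP cells (1000/well, DMEM with 1% FBS) received compound, then TGF-beta at 500 pg/mL final, and were incubated 18 hours at 37 degrees C. Viability was read by CellTiter-Glo luminescence. Media-only wells were set as complete cell-killing and DMSO as no toxicity.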
The depositor's hits bear a star; ? = inconclusive; . = not tested or not shown; ! = not confirmed by another sample; [ ] = dose if it differs, or a comment. Rows were chosen to be rich in hits. Some 18% of all compounds tested hit in one or more screens of this group. Unless noted, the call rests on the fitted dose curve; in most records, active means well fitted curve in the direction sought with a large enough effect; inconclusive means small, poorly fitted or top-dose-only effect, or another doubt; inactive means no such curve, though single readings can be large; an effect the other way counts as inactive or inconclusive.

SMILES	TGFb inhibitor	TDP1 block	IL-1B inflam inh	DT40 TDP1 no CPT	DT40 TDP1 CPT	HepG2 viability
COc1cc2nc(Nc3ccc(F)cc3)nc(N)c2cc1OC	?	-2%	.	4.6µM*	6.5µM*	-32%
CCN(CC)S(=O)(=O)c1ccc(NS(=O)(=O)c2cccs2)cc1	-6%	2%	24	2%	0%	-12%
C[C@@H]1C(=O)O[C@H]2[C@H](O)[C@@]34[C@H]5CC(C(C)(C)C)[C@]36[C@H](OC(=O)[C@H]6O)O[C@]4(C(=O)O5)[C@@]12O (stereo not given in full)	.	3%	.	.	.	.
O=C(OCc1ccc(C(=O)c2ccccc2)cc1)c1cccc(-c2nnc(-c3ccccc3)o2)c1	-6%	-2%	-9	?	16µM*	1%
O=C(OCc1ccc(Br)cc1)c1cc([N+](=O)[O-])ccc1N1CCOCC1	-20%	.	22	0.46µM*	0.73µM*	2%
CN(C)c1ccnc2c[cH-]cc12.[Fe].c1ccc(-[c-]2[c-](-c3ccccc3)[c-](-c3ccccc3)[c-](-c3ccccc3)[c-]2-c2ccccc2)cc1 (stereo not given)	2%	9%	-1	3.7µM*	5.2µM*	0%
CCCCN(CCCC)C(=O)c1c[nH]c2ccc(S(=O)(=O)Nc3cccc(Cl)c3C)cc2c1=O	?	32µM*	.	-12%	-23%	-24%
CC(=O)N1CCSc2ccc(S(=O)(=O)NCCc3ccc(C)cc3)cc21	-15%	2%	?	21µM*	23µM*	-20%
Cc1cc(N(C)Cc2ccccc2)n2nc(-c3ccc(C(C)(C)C)cc3)nc2n1	-2%	2%	.	?	?	-7%
Cc1ccc(-n2ncc3c2CC(C)(C)CC3NC(=O)c2ccccn2)cc1 (stereo not given)	?	1%	-81*	?	?	-14%
CCOC(=O)C1=C(CN(C)Cc2ccccc2)NC(=O)NC1c1ccc(OC(C)C)cc1 (stereo not given)	?	7%	.	16µM*	16µM*	-43%
CCn1cc(C(=O)OCC(=O)c2cc(C)n(-c3ccccc3)c2C)c(=O)c2ccc(C)nc21	-3%	3%	11	?	-22%	4%
C=C1CCN([C@@H](Cc2ccccc2)C(=O)NCCCc2ccccc2)S(=O)(=O)c2ccccc21	-19%	.	4	?	23µM*	-15%
Cc1ccc(NCc2nc3ccccc3n2CCOc2ccccc2)cc1	18µM*!	15%	-96*	18µM*	?	-29%
CC(C)c1[nH]nc2c1C(c1cccs1)C(C#N)=C(N)O2 (stereo not given)	?	3%	-86*	?	?	-40%
CCCCNC(=O)c1nc(C2CCN(S(=O)(=O)c3ccc(F)c(F)c3)CC2)oc1-c1ccccc1	-3%	.	6	6.5µM*	10µM*	0%
COc1ccc2nc(N=Nc3ccc(O)c4ccccc34)sc2c1	?	3%	0	1.3µM*	1.3µM*	-12%
c1ccc2c(-c3cn4ccccc4n3)c[nH]c2c1	.	0%	.	.	.	.
COC(=O)c1cc(NC(=O)c2ccccc2)c(=O)oc1/C=C/Nc1ccc(Oc2ccccc2)cc1	25%	-4%	18	23µM*	-25%	2%
COCCCNCCCOc1ccc(C(C)(C)c2ccccc2)cc1	?	0%	?	18µM*	?	-40%
CCc1ccc(N(C(=O)CCC(=O)Nc2cc(C)on2)C(C(=O)NC(C)(C)C)c2ccc(OC)cc2)cc1 (stereo not given)	-8%	-10%	17	21µM*	?	0%
CCN(CC)c1ccc(NC(=O)c2cnn3c(C(F)F)cc(-c4ccccc4)nc23)cc1	9%	-1%	.	13µM*	?	13%
Cc1cccc(NC(=O)c2cc(S(=O)(=O)N3CCN(c4ccccc4F)CC3)ccc2F)c1C	-14%	5%	.	?	?	3%
CC(C)Cn1c(=O)c2sccc2n2c(CCCC(=O)NCCc3ccccc3)nnc12	-28%	-3%	.	?	?	-1%
Cc1nn2c(=O)cc(COC(=O)c3cccc(NC(=O)c4cccs4)c3)nc2s1	?	-1%	.	12µM*	12µM*	-51%
SMILES	TGFb inhibitor	TDP1 block	IL-1B inflam inh	DT40 TDP1 no CPT	DT40 TDP1 CPT	HepG2 viability
COc1ccc(S(=O)(=O)N2CCOCC2)cc1NC(=O)COC(=O)CC1CC2CCC1C2 (stereo not given)	10%	2%	15	-6%	-26%	-10%
COc1ccc(Nc2ccnc3ccccc23)cc1	-1%	6%	?	16µM*	13µM*	-16%
O=C(c1ccncc1)N1CCC2(CC1)CN(c1ccncc1)C2	.	.	.	-12%	2%	.
CC[C@H]1[C@@H]2C=C[C@@H]3[C@H]4C/C=C\C(=O)NCCC[C@@H]5NC(=O)C(=C5O)C(=O)CC[C@@H]4C[C@@H]3[C@H]2C[C@H]1C	.	17%	.	.	.	.
CC(=O)c1ccc(NC(=O)c2ccc(-n3cnnc3)cc2)cc1	-5%	8%	.	-6%	-13%	-38%
Nc1nc2ccc([N+](=O)[O-])cc2[nH]1	3%	8%	-21	-25%	-11%	-73%
CC(OC(=O)c1ccc2ncsc2c1)C(=O)N(C)C1CCCCC1 (stereo not given)	-9%	0%[56.1 µM]	-12	?	?	10%
Cc1cc(C)cc(Cn2cc(CN3CC(N4CCSCC4)CS3(=O)=O)nn2)c1 (stereo not given)	.	.	-20	-23%	-10%	.
CCCCCc1c2c(cc(O)c1C(=O)O)OC(=O)c1c(cc(OC)cc1C(=O)CCCC)O2	20µM*	10%[56.1 µM]	-1	0%	-3%	-69%
Nc1ncnc2c1ncn2[C@@H]1O[C@H](C(=O)NS(=O)(=O)c2cccc(F)c2)[C@@H](O)[C@H]1O	-1%	.	9	6%	3%	4%
COc1cc(N/N=C(\C)c2ccc(N)cc2)nc(-c2ccccc2)n1	?	10%	?	18µM*	23µM*	-48%
Cc1ccc(NC(=O)Cc2ccc(-c3ccccc3)cc2)nc1	?	1%	-60*	-27%	?	-7%
